CYP2C19 inh: human CYP2C19 inhibition; CYP2C19 Supersomes, luciferin-H EGE luminescence, 30 min; inhibition, % at 5 µM; P33261; 96,000 tested, 21% active;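 active = CYP2C19 inhibition above a set limit at 5 µM in the primary screen, cut at about 50% in these data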;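 also: plate controls were negative control wells for no effect and 2.5 mM tranylcypromine positive control for full effect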
CYP2C19 act: cytochrome P450 2C19 (human) activation; recombinant CYP2C19, luciferin-H EGE luminescence; stronger effect = higher value; 0 = fully inhibited enzyme, 1 = untreated enzyme; activation factor at 5 µM; P33261; AID 1025; 96,000 tested, under 10 active;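 active = activation factor of at least 2 at 5 µM in the primary screen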;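 also: 0 = wells with 2.5 mM tranylcypromine and 1 = vehicle-only wells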
CYP2C9 activ: CYP2C9 (human) activation; P11712; recombinant CYP2C9, luciferin-H conversion, luminescence; stronger effect = higher value; factor 1 = untreated enzyme, 0 = blocked; activation factor at 5 µM; 96,000 tested, 1.4% active;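 active = activation factor of 2 or more for CYP2C9 at a 5 µM dose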;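 also: 0 = sulfaphenazole-blocked wells and 1 = vehicle-only wells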
Target sequence (P11712 whole entry, looked up): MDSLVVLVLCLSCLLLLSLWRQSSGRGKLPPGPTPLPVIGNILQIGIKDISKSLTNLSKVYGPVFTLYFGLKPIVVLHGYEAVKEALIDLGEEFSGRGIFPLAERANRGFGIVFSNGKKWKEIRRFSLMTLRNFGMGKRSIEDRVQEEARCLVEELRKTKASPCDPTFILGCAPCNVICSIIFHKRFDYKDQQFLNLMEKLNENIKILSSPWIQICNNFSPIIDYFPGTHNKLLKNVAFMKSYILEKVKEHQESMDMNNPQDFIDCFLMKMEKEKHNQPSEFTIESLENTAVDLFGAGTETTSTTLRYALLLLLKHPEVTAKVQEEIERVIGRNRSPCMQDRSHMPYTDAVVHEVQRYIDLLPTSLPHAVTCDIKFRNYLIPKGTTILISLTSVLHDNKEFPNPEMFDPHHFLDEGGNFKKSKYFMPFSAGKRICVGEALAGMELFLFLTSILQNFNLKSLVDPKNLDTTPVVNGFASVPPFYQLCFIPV
CYP2C9 inh: human CYP2C9 inhibition; inhibition, % at 5 µM; 96,000 tested, 20% active; AID 777; CYP2C9 Supersomes, luciferin-H conversion, luminescence;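 active = blocking of liver enzyme CYP2C9 beyond about 50% at 5 µM, limit read from the data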
Starred values were filed as active, the others as inactive. Hits are enriched below; roughly 31% of the tested compounds scored in any of these assays.

SMILES | CYP2C19 inh | CYP2C19 act | CYP2C9 activ | CYP2C9 inh
O=C(CSc1nc2ccccc2o1)Nc1cc(C(F)(F)F)ccc1N1CCOCC1 | 46.5 | 0.5 | 0.6 | 39.1
CCOC(=O)C1=C(c2ccccc2)Nc2nc(C)nn2C1c1cccc(OC)c1OC (stereo unspecified) | 14.2 | 0.9 | 0.8 | 24.6
COc1ccc(C(=O)Nc2nc3ccccc3[nH]2)cc1S(=O)(=O)N1CCCC1 | 7.5 | 0.9 | 0.9 | 13.6
CC(=O)Nn1cnc2c(c1=O)C1(CCCC1)Cc1ccccc1-2 | 88.5* | 0.1 | 0.4 | 61.5*
COc1ccc(-c2noc(CSc3nc4ccccc4c(=O)n3-c3ccccc3)n2)cc1OC | 43.1 | 0.6 | 0.3 | 69.1*
COC(=O)c1ccccc1S(=O)(=O)N(CCCO)Cc1cc2c(C)ccc(C)c2[nH]c1=O | 53.7* | 0.5 | 0.2 | 84.3*
O=C(OCc1cnc(Cl)s1)c1cccc(Cl)c1Cl | 91.5* | 0.1 | 0.6 | 44.6
Cc1csc(NC(=O)C2CCCN(S(=O)(=O)c3ccc(Br)s3)C2)n1 (stereo unspecified) | 92.3* | 0.1 | 0.1 | 93.9*
CCOc1cccc(C(=O)N2CCCCC2c2cccnc2)c1 (stereo unspecified) | 42.9 | 0.6 | 2.1* | -107.6
COc1ccc(/C=N/NC(=O)c2ccoc2C)cc1COc1ccc(Cl)cc1 | 14.4 | 0.9 | 0.6 | 36.9
COC(=O)C1=C(CN2CCCc3ccccc32)NC(=O)NC1c1ccc(F)cc1 (stereo unspecified) | 72.3* | 0.3 | 0.6 | 41.9
CC(C)C(=O)Nc1ccc(C(=O)NNC(=O)CCCOc2ccc(Cl)cc2Cl)cc1 | 7.2 | 0.9 | 0.6 | 39.5
O=C(O)C1CCCCC1C(=O)Nc1ccc(Cl)cc1Cl (stereo unspecified) | 37.3 | 0.6 | 0.8 | 22.0
Cc1cccc(C)c1NC(=O)COc1cccc(/C=N/NC(=O)C(=O)NCc2ccccc2)c1 | 3.4 | 1 | 1 | 3.0
CC(C)c1nnc(NC(=O)Cn2nc(-c3ccc4c(c3)OCCO4)ccc2=O)s1 | -2.4 | 1 | 0.7 | 28.5
Cc1sc2nc(C3CC3)nc(SCC(=O)N3CCc4ccccc4C3)c2c1C | 64.6* | 0.4 | 0.2 | 84.9*
CCOC(=O)C1CCN(C(=O)C2CCCCC2)CC1 | 17.9 | 0.8 | 0.9 | 8.0
CCOC(=O)CSc1nc2cc(OCC)ccc2cc1C#N | 15.3 | 0.8 | 0.5 | 49.4
Cc1nc2nc(C)c(CCC(=O)O)c(C)n2n1 | 3.7 | 1 | 1.1 | -6.9
CCCC(=O)N=C1SC2CS(=O)(=O)CC2N1c1ccc(CC)cc1 (stereo unspecified) | -2.8 | 1 | 0.9 | 10.4
C=CCSC1=NC(N)=C(C#N)C2(CCCCC2)C1C(N)=O (stereo unspecified) | 88.8* | 0.1 | 0.7 | 32.2
Cc1ccc(C(=O)C(C)OC(=O)c2n[nH]c(=O)c3ccccc23)cc1 (stereo unspecified) | 67.5* | 0.3 | 0.2 | 84.4*
CN1C(=O)C2(C(C#N)=C(N)Oc3c2oc(CO)cc3=O)c2ccccc21 (stereo unspecified) | -11.9 | 1.1 | 1.1 | -7.0
O=C(Nc1ccccc1C(=O)N1CCCC1)c1cccc(S(=O)(=O)N2CCCCC2)c1 | -2.2 | 1 | 0.8 | 17.8
C/C(N)=C(/C#N)C(=O)CSc1nnc(Nc2c(C)cccc2C)s1 | 72.4* | 0.3 | 0.3 | 68.6*
SMILES | CYP2C19 inh | CYP2C19 act | CYP2C9 activ | CYP2C9 inh
Cn1c(CS(=O)Cc2c(Cl)cccc2Cl)nnc1SCc1ccc(Cl)cc1 (stereo unspecified) | 19.3 | 0.8 | 0.8 | 19.0
CN(C)c1ccc(P(=O)(OCc2ccccc2)C(O)c2cccnc2)cc1 (stereo unspecified) | 48.3 | 0.5 | 0.4 | 58.2*
COc1ccc(C(=O)Nc2ncc3c(n2)CC(c2ccco2)CC3=O)cc1 (stereo unspecified) | 5.8 | 0.9 | 0.9 | 12.0
CN1CCN(c2ccccc2NC(=O)Cc2cn(C)c3ccccc23)CC1 | 3.2 | 1 | 0.9 | 6.8
CCOC(=O)C1CCCN(C(=O)c2cnn3c(C(F)F)cc(-c4ccc(C)cc4)nc23)C1 (stereo unspecified) | 28.0 | 0.7 | 0.3 | 73.3*
Cc1ccc(C)c(NC(=O)CS(=O)(=O)c2c[nH]c3ccccc23)c1 | 69.5* | 0.3 | 3.1* | -212.3
N#CC(c1ccc(Cl)cc1)(c1ncc(C(F)(F)F)cc1Cl)N1CCOCC1 (stereo unspecified) | 11.7 | 0.9 | 0.8 | 15.4
Clc1cccc(-c2cc3nc4c(c(N5CCOCC5)n3n2)CCCC4)c1 | 70.1* | 0.3 | 0.1 | 88.6*
O=C1CC(c2ccc(F)c(Br)c2)C2=C(CCCC2=O)N1 (stereo unspecified) | 68.7* | 0.3 | 0.7 | 28.8
COC(=O)C1C(=O)c2c([nH]c(C(=O)OC3CCCCC3)c2C)CC1C (stereo unspecified) | -22.9 | 1.2 | 0.9 | 6.1
COC(=O)C1C(=O)OC(C)(C)C1C(C)C(=O)c1ccccc1 (stereo unspecified) | 79.1* | 0.2 | 0.8 | 19.2
COC(=O)c1cccc(NC(=O)CCSc2ccc(Cl)cc2)c1C | 44.8 | 0.6 | 0.8 | 21.2
CC(C)CCN1C(=O)c2ccc(C(=O)NCC3CCCO3)cc2C1=O (stereo unspecified) | 79.3* | 0.2 | 0.2 | 80.7*
Cc1cc(O)c(C(C)C)cc1NC(=O)c1cccc(Cl)c1 | 60.1* | 0.4 | 0.4 | 55.7*
O=C(CSc1nnc(-c2ccc(Cl)cc2)o1)N1CCN(c2ccccc2)CC1 | -22.1 | 1.2 | 1.1 | -13.7
COc1cccc(NC(=O)CSc2ncnc3c2cnn3Cc2ccccc2)c1 | -15.8 | 1.2 | 0.8 | 19.0
FC(F)(F)c1cc(-c2ccccc2)nc(-n2cncn2)n1 | -7.6 | 1.1 | 1 | 4.9
CCn1cc(CNC(=O)CCSc2nc(-c3ccco3)cc(C(F)(F)F)n2)cn1 | 24.3 | 0.8 | 0.8 | 19.1
CCOc1ccc2nc(NC3=NC(c4ccc(OC)cc4)CC(=O)N3)nc(C)c2c1 (stereo unspecified) | -5.4 | 1.1 | 1 | 1.6
CC(C)Cc1ccc(C(C)C(=O)Nc2nccs2)cc1 (stereo unspecified) | 51.3* | 0.5 | 0.3 | 67.9*
COCc1nnc(NC(=O)CSCc2ccccc2)s1 | 5.4 | 0.9 | 0.9 | 13.4
O=C(NCc1ccc2c(c1)OCO2)c1ccc(CN2CCOCC2)cc1 | 1.9 | 1 | 0.9 | 8.6
O=C(CSc1ncccn1)n1c2c(c3ccccc31)CCCC2 | -2.9 | 1 | 2.1* | -111.8
Cc1nnc(NC(=O)C2CCCCC2)s1 | 41.4 | 0.6 | 0.9 | 5.0
O=S(=O)(Nc1cccc(-c2cn3ccsc3n2)c1)c1ccc(F)cc1 | 68.8* | 0.3 | 0.2 | 79.0*
SMILES | CYP2C19 inh | CYP2C19 act | CYP2C9 activ | CYP2C9 inh
COc1ccc(CN(C(=O)Cc2cccs2)C(C(=O)NC2CCCC2)c2ccncc2)cc1 (stereo unspecified) | 79.6* | 0.2 | 0.3 | 67.0*
O=C1NC(c2ccccc2)=C(c2nc3ccccc3s2)C(c2ccccc2)N1 (stereo unspecified) | 71.2* | 0.3 | 0.1 | 91.0*
COc1ccc(C(O)Cn2c(=N)n(CCCN(C)C)c3ccccc32)cc1 (stereo unspecified) | -4.2 | 1 | 1 | 2.2
O=S(=O)(c1ccc(Oc2ccc(Br)cc2)cc1)N1CCOCC1 | 75.4* | 0.2 | 0.4 | 64.1*
CC(C)(C)c1[nH]nc2c1C(c1ccc(OC(=O)c3ccco3)cc1)C(C#N)=C(N)O2 (stereo unspecified) | 65.3* | 0.3 | 0.3 | 71.2*
O=C(O)CCC(=O)Nc1nc2ccccc2s1 | -8.0 | 1.1 | 1.1 | -9.7
CCOC(=O)C1CCCCN1C(=O)CCc1c(C)nc2cc(-c3ccccc3)nn2c1C (stereo unspecified) | 68.4* | 0.3 | 0.4 | 60.1*
O=C(Cn1nc(Cc2ccncc2)c2ccccc2c1=O)N1CCN(C(=O)c2ccco2)CC1 | 34.0 | 0.7 | 0.4 | 64.3*
CCOC(=O)Cc1csc(NC(=O)c2csc3c2CCCC3)n1 | 64.9* | 0.4 | 0.3 | 74.8*
O=S(=O)(Nc1ccccc1)c1ccc(F)cc1 | 92.1* | 0.1 | 0.3 | 71.8*
